# Rab9 promoter act: activates the Rab9 promoter; Huh7 Rab9 promoter-luciferase reporter, luminescence, 24 h; Potency, µM (series often up to 9.22 µM), for inactives: at the highest dose activation, negative = inhibition, actives largely listed as activators; 320,000 compounds, 2.8% hits; AID 485297; also: % of control where 0% means no effect; nearly all actives have a fitted effect of over 60% in size
#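 Cell-based reporter: Huh7 stable for Rab9 promoter-driven luciferase, plated in reduced-serum medium with 10% FBS at 1500 cells/well, compound-treated 24 h at 37 °C, luminescence read after 10 min reagent.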
# FLuc modulator: firefly luciferase modulation, counter-screen for miR-21 project; purified FLuc, Km substrates, luminescence inhibition; Potency, µM (top dose mostly 57.5 µM), for the others: at the highest dose activity change, negative = inhibition, usual class: inhibitors; 360,000 compounds, 6.9% hits; P08659;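 also: plate controls were vehicle for no effect and reference inhibitor for full effect; nearly all actives have a fitted effect of over 55% in size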
# Target sequence (P08659 whole entry, looked up): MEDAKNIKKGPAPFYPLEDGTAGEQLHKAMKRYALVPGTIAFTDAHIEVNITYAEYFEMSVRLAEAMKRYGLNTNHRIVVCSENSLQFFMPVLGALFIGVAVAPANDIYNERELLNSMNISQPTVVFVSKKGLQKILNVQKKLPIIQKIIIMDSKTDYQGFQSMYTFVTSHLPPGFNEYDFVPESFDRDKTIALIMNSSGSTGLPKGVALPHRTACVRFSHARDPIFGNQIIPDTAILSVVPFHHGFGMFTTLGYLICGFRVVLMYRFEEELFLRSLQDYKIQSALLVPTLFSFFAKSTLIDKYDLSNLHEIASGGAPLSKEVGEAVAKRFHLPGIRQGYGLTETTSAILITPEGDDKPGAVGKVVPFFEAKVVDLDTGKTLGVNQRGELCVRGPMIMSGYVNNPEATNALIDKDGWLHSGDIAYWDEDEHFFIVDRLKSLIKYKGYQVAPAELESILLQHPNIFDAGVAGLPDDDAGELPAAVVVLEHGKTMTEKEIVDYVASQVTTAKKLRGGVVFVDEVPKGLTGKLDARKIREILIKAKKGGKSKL
#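 Purified P. pyralis luciferase, 10 nM final, with Km-level 10 uM D-luciferin and 10 uM ATP in 50 mM Tris acetate pH 7.5, 10 mM Mg acetate, 0.01% Tween-20, 0.05% BSA; 6-point qHTS titration about 60 µM downward; luminescence read.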
# NPC1 promoter act: NPC1 promoter activation | 320,000 compounds, 2.4% hits | AID 485313 | Potency, µM (titrated, usually from 9.22 µM), for inactives: top-dose activation, hits mostly activators | Huh7 NPC1 promoter luciferase reporter, 24 h; also: % of control where 0% means no effect; nearly all actives have a fitted effect of over 60% in size
#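 Luminescence from an NPC1 promoter-driven luciferase reporter in stably transfected Huh7 cells was measured after 24 h compound treatment at 37 °C, followed by 10 min ambient incubation with luciferase detection reagent.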
# SMN2 splice up: enhancers of SMN2 splice variant expression; Potency, µM (series often up to 46.1 µM), inactives show top-dose activity change, positive = activation, usual class: activators; HEK293 SMN2-luciferase splicing reporter, luminescence, 30-36 h; 210,000 compounds, 2.8% hits; also: % of control where 0% means no effect; nearly all actives have a fitted effect of over 55% in size
#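 HEK293 cells carry an SMN2 […]–luciferase reporter in which exon 7 inclusion puts luciferase in frame. Cells were plated 10-12 h before compound addition, then incubated 30-36 h at 37C. ONE-Glo luminescence was read; sodium butyrate at 4.5 mM final served as control.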
# ELG1 genotox: genotoxicity induction in ELG1-luciferase HEK293T cells | Potency, µM (series often up to 46 µM), without a hit: top-dose activity change, positive = activation, hits mostly activators | HEK293T ELG1-luciferase reporter, luminescence, 16 h | AID 504466 | 330,000 compounds, 1.3% hits; also: % of control where 0% means no effect; nearly all actives have a fitted effect of over 60% in size
#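 Luminescence read-out: rising ELG1-luciferase signal, reflecting elevated ELG1 protein under genetic stress, flags genotoxic compounds. Cells were treated for 16 hr at 37 °C before ONE-Glo detection.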
# Luc counter: blocks Kinase-Glo luciferase, a counter-screen artifact. Q27757. Kinase-Glo luciferase, ATP luminescence, 8 min. Potency, µM (series often up to 38.3 µM), for inactives: at the highest dose activity change, negative = inhibition, actives largely listed as inhibitors. 200,000 compounds, 0.28% hits. AID 1379; also: % is scaled to controls: 0 for no effect and ±100 for the full control effect; nearly all actives have a fitted effect of over 60% in size
#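 Substrate mix (final 50 mM imidazole pH 7.2, 50 mM KCl, 7 mM MgCl2, 10 uM ATP, 0.01% Tween 20, 0.05% BSA) plus pin-tool compound, then Kinase-Glo detection mix; 8 min ambient, luminescence read.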
# Starred values were filed as active, the others as inactive; ? = inconclusive; . = not tested or not shown. Hits are enriched below; roughly 7.5% of the tested compounds scored in any of these assays. Calls follow the shape of the dose curve; as a rule, active = well fitted curve in the direction sought with a large enough effect; inconclusive = small, poorly fitted or top-dose-only effect, or another doubt; inactive = no such curve, though single readings can be large; an effect the other way counts as inactive or inconclusive. Potency is read from the fitted curve at half-maximal effect.
SMILES,Rab9 promoter act,FLuc modulator,NPC1 promoter act,SMN2 splice up,ELG1 genotox,Luc counter
C=CC(C)N1C(=O)S/C(=C\c2ccc(N3CCOCC3)cc2C)C1=O (stereo not drawn),?,11µM*,?,-38%,?,1%
CCCCCCNC(=O)Nc1ccc(S(=O)(=O)Nc2ccc(CCNC[C@H](O)COc3ccc(O)cc3)cc2)cc1,.,.,.,-1%,.,-2%
CCOC(=O)CSc1ncnc2c1cnn2-c1ccc(Cl)cc1,5%,9.5µM*,13%,7%,17%,1%
COCC(C)NC(=O)c1noc2c1CCc1cc(OC)ccc1-2 (stereo not drawn),2.5µM*,13µM*,3.2µM*,10µM*,?,-5%
CCOC(=O)/C(=N/Nc1ccccc1)c1csc(Nc2ccccc2)n1,-4%,?,-2%,7%,3%,-3%
N/C(=N\OC(=O)COc1ccccc1)c1cccnc1,2%,-1%,-5%,-11%,0%,1%
Cc1ccc(S(=O)(=O)Nc2ccc(-c3ccc(N4CCCCCC4)nn3)cc2)c(C)c1,.,-19%,.,.,.,.
O=C(N/N=C/c1ccc(-c2ccccc2[N+](=O)[O-])o1)c1cccnc1,1%,?,14%,6%,0%,1%
O=C(Cn1c(-c2cccs2)cc2ccccc21)NCCCN1CCN(c2ccc(F)cc2)CC1,.,-6%,.,.,.,.
Cc1sc(N/N=C/c2ccco2)nc1-c1ccccc1,30%,9.5µM*,16%,-30%,?,-1%
CCCCc1nnc(SCc2cc(=O)c3cc(F)ccc3[nH]2)n1C,.,0%,.,.,.,.
Cc1c(C(=O)N2CCCCC2)oc2ccc(Br)cc12,?,21µM*,?,.,?,.
Cc1cc(-c2nc(-c3ccc(C(C)(C)C)cc3)no2)no1,0.56µM*,3µM*,1µM*,.,?,.
Cc1sc2nc(-c3ccccn3)[nH]c(=O)c2c1-c1ccccc1,28%,11µM*,24%,52%,?,-14%
Cc1cc(SCC(=O)Nc2nsc(-c3ccc(C(C)(C)C)cc3)n2)nc2ccccc12,.,.,.,14µM*,.,.
O=C(O)CCCCCn1c(O)c(C=C2N=c3ccccc3=N2)sc1=S,-3%,9.5µM*,0%,-4%,-1%,0%
COc1ccc(/C=N/NC(=O)CN2CCCC2)cc1,0%,-3%,7%,.,-4%,.
CCOC(=O)C1CCCN(C(=O)c2cc(-c3ccc(C)cc3)nc3ccccc23)C1 (stereo not drawn),16%,4.8µM*,13%,-37%,0%,-6%
O=C(CCc1ccccc1)Nc1cc(C(=O)O)cc(C(=O)O)c1,-14%,2%,-1%,.,3%,-8%
O=C(CNC(=O)c1ccccn1)N/N=C/c1ccc2c(c1)OCO2,-6%,?,2%,13%,-11%,5%
Nc1nc(-c2cccs2)c(CC(=O)O)s1,-1%,5%,-8%,1%,-1%,-3%
CCOC(=O)c1ccc(NC(=S)N(CCN(C)C)Cc2cccs2)cc1,-1%,-1%,-8%,3.5µM*,-11%,7%
CCN1CCN(CCCNC(=O)C2CCCN(c3nc4c(C)cc(C)cc4s3)C2)CC1 (stereo not drawn),3%,17µM*,17%,.,?,.
COc1cc(C(=O)Nn2c(C)nc3ccccc3c2=O)cc(OC)c1OC,19%,-2%,2%,.,-5%,.
CC(C)C(=O)Nc1nnc2n1CCS2,.,0%,.,.,.,.
COc1cc(NC(=O)c2cccs2)ccc1NC(=O)c1ccco1,?,?,30%,11µM*,18µM*,-2%
CCOc1cccc(C(=O)N/N=C/c2ccoc2)c1,1%,13µM*,-4%,.,?,.
O=C(CSc1nnc(-c2ccccc2F)o1)N1CCc2ccccc21,.,1%,.,2%,.,.
Clc1ccc(-c2cn3cc(Cc4ccccc4)sc3n2)cc1,.,0.24µM*,.,5.6µM*,.,.

# Bioassay records from PubChem BioAssay.
